Screens from PubChem.
Most compounds without a hit are left out; they make up all but 19% or so of the library.
Chronic BCR inh: chronic active BCR signaling inhibition; ABC-DLBCL IkBa-CBG/CBR reporter, luminescence ratio, 4 h; Potency, µM (titrated, usually from 46.1 µM), for inactives: top-dose activity change, negative = inhibition, usual class: inhibitors; 340,000 compounds, 0.05% hits; active means well fitted inhibition curve with a large enough effect in the signal ratio, with a control signal flat, not every such curve was filed as active; inconclusive means small, poorly fitted or top-dose-only effect, or effect the other way, or a change in a side signal; the % refers to the signal ratio;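 further: potency means the concentration at half of the fitted maximal effect; plate controls were basal doxycycline-induced cells for no effect and cells given 10 µM MG132 for full effect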
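TMD8 ABC-DLBCL cells carrying doxycycline-inducible green luciferase fused to IkappaBalpha plus unfused red luciferase were exposed to compounds (up to 46 uM) for 4 hrs at 37C. Activity came from the overlap-corrected green/red luminescence ratio.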
SW480 rereplic: inducers of DNA re-replication in SW480 colon cancer cells. SW480 DNA re-replication, Hoechst DNA content imaging, 48 h. Potency, µM (series often up to 46.1 µM), for the others: at the highest dose re-replication activation, hits mostly activators. 340,000 compounds, 1.8% hits; further: potency means the concentration at half of the fitted maximal effect; % of control where 0% means no effect; nearly all actives have a fitted effect of over 55% in size
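First, 250 cells per well were seeded. Next, compound or vehicle (23 nL) was pinned in, plates sat 48 hr at 37 C. Finally Hoechst was added for 40 min before fluorescence scanning.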
TDP1 cell CPT: DT40-hTDP1 cell growth loss with CPT | chicken DT40 Tdp1-/-;hTDP1 cells + 20 nM CPT, ATP luminescence, 48 h | Potency, µM (highest dose often 46.2 µM), without a hit: at the top dose activity change, negative = growth inhibition, hits mostly inhibitors | 420,000 compounds, 12% hits | AID 686979; further: potency means the concentration at half of the fitted maximal effect; on the % scale 0 is the no-effect control and ±100 the full control effect; nearly all actives have a fitted effect of over 55% in size
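Chicken DT40 Tdp1-/- cells complemented with human TDP1, 400 cells/well, exposed to compounds plus 20 nM camptothecin for at least 48 h at 37 C; viability read as ATP content by CellTiter-Glo luminescence.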
DT40 TDP1 no CPT: qHTS for Inhibitors of human tyrosyl-DNA phosphodiesterase 1 (TDP1): qHTS in cells in absence of CPT; DT40 Tdp1-/- hTDP1 cells, no CPT, ATP luminescence, 48 h; Potency, µM (doses to about 46.2 µM), for inactives: at the highest dose activity change, negative = growth inhibition, hits mostly inhibitors; 420,000 compounds, 15% hits; AID 686978, 2013; further: potency means the concentration at half of the fitted maximal effect; on the % scale 0 is the no-effect control and ±100 the full control effect; nearly all actives have a fitted effect of over 55% in size
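Seeded 400 DT40-hTDP1 cells/well (vehicle DMSO, no 20 nM CPT); pinned compounds; ≥48 hr at 37 °C; CellTiter-Glo luminescence as viability measure.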
MCF10A rerep: inducers of DNA re-replication in MCF 10A breast cells; MCF 10A DNA re-replication, Hoechst nuclear intensity, 48 h; Potency, µM (doses to about 46.1 µM), for the others: at the top dose activity, positive = re-replication, hits mostly activators; 350,000 compounds, 2.9% hits; AID 624296; further: potency means the concentration at half of the fitted maximal effect; % of control where 0% means no effect; nearly all actives have a fitted effect of over 50% in size
IL1B secr inh: inflammasome signaling inhibition, IL-1 beta readout; THP-1 LPS/ATP IL-1B secretion, AlphaLISA, 16 h; stronger effect = lower value; activity change, % at 57.5 µM; 360,000 compounds, 4.7% hits; AID 743279; in the data active means activity change below about -50%; inconclusive means mostly about -30% to -49%; further: on the % scale 0 is the no-effect control and ±100 the full control effect
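Secreted IL-1B measured by AlphaLISA bead assay after 16 h compound exposure of THP-1 cells; compounds (final up to 57.5 uM) added 1 h before LPS (250 ng/mL) and ATP (1.25 mM) stimulation; lower signal means less secretion.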
* hit, by the source's call; ? = inconclusive; · = not tested or not shown. Unless noted, the call rests on the fitted dose curve; in most records, active means well fitted curve in the direction sought with a large enough effect; inconclusive means small, poorly fitted or top-dose-only effect, or another doubt; inactive means no such curve, though single readings can be large; an effect the other way counts as inactive or inconclusive.

SMILES	Chronic BCR inh	SW480 rereplic	TDP1 cell CPT	DT40 TDP1 no CPT	MCF10A rerep	IL1B secr inh
COc1ccc(Cl)cc1NC(=O)CN(C)CC(=O)Nc1ccc(C)cc1Br	-14%	0%	-7%	?	?	-67*
CC(C)[C@H](NC(=O)c1ccccc1)C(=O)Nc1cccc(S(=O)(=O)N2CCOCC2)c1	0%	-1%	-21%	-11%	?	-1
CN(CC(=O)NCC(=O)Nc1ccc(F)cc1)C1CCS(=O)(=O)C1 (centres undefined)	-1%	-9%	3%	-3%	-6%	0
Cc1cc(C)nc(NC(N)=NC2CCCCC2)n1	-3%	1%	15µM*	12µM*	13%	-6
O=c1ccn(Cc2ccccc2)c2ccccc12	-3%	-7%	12µM*	13µM*	-1%	31
CCN(CC)c1nc(C#N)nc(N(CC)CC)n1	1%	-8%	?	-16%	9%	1
Cc1ccc(NC(=O)CN(C)C(=O)C2CSC3(C)CCC(=O)N23)cc1 (centres undefined)	·	·	2%	-11%	·	-3
Cc1ccc2oc(-c3ccc(Cl)c(NC(=O)c4ccc(OC(C)C)cc4)c3)nc2c1	·	·	-1%	6%	·	·
COc1ccc(/C=N/Nc2nc(=O)[nH]nc2C)cc1OC	?	2.9µM*	-20%	3%	?	13
CCOc1ccc(NC2=CC(=O)CCC2)cc1	2%	2%	22%	-2%	4%	14
CCNc1ncc2nc(-c3ccc(Cl)cc3)c(=O)n(Cc3ccc(F)cc3)c2n1	·	·	?	-11%	·	·
CCOc1ccccc1NC(=O)Cn1c(=O)n(-c2ccccc2)c(=O)c2oc3ccccc3c21	-1%	-50%	?	?	-1%	17
COc1ccccc1CN1CC(C(=O)N(C)Cc2[nH]c3ccccc3c2C)CCC1=O (centres undefined)	-1%	-4%	?	?	5%	9
N=C1C(=O)OCC1c1ccccc1NC(=O)CN1CCOCC1 (centres undefined)	2%	-91%	-7%	-17%	8%	28
CCNC(=O)C1(C)CCN1Cc1cc(-c2ccccc2)n(C)n1 (centres undefined)	·	·	?	?	·	9
Nc1c(C(=O)N2CCCCC2)sc(=S)n1-c1ccccc1	?	-1%	21µM*	?	?	-22
CCOc1ccccc1NC(=O)C(c1ccccc1)N1CCN(C(=O)c2ccco2)CC1 (centres undefined)	-6%	-2%	-28%	?	1%	-3
Cc1ccc(S(=O)(=O)N(C)C[C@@H]2Oc3ccc(NC(=O)Nc4cccc5ccccc45)cc3C(=O)N([C@H](C)CO)C[C@H]2C)cc1	0%	5%	?	23µM*	?	9
O=C(N[C@@H]1C/C=C\C[C@H](CC(=O)N(CCO)Cc2ccccc2)C(=O)NC[C@@H](c2ccccc2)OC1=O)OCC1c2ccccc2-c2ccccc21	-1%	?	6.5µM*	5.8µM*	?	-13
O=C(Oc1ccc(Cl)c2cccnc12)N1CCOCC1	-3%	-4%	-1%	-11%	0%	0
COc1ccccc1CNC(=O)c1ccc2c(c1)nnn2C1CCCC1	·	·	18µM*	16µM*	·	·
O=C(c1ccco1)N1CCC2(CC1)CN(c1cccc(-c3ccccc3)c1)C2	·	·	23µM*	13µM*	·	·
CCC(=O)c1cn(CC(=O)Nc2cccc(C)c2)c2ccccc12	?	62%	-11%	-2%	15%	6
CC1CCN(C(=O)c2cccc(NC(=O)c3cccs3)c2)CC1	?	-2%	-9%	-11%	4%	-4
COc1ccc(CN2CCNC(=O)C2CC(=O)N(C)Cc2nc(C)cs2)c(OC)c1 (centres undefined)	-2%	28%	1%	9%	4%	0
SMILES	Chronic BCR inh	SW480 rereplic	TDP1 cell CPT	DT40 TDP1 no CPT	MCF10A rerep	IL1B secr inh
CCc1nc2c(OCc3ccc(Cl)cc3)cccn2c1N(C)C(=O)c1ccco1	·	·	16µM*	21µM*	·	-62*
COc1cc(OC)c(OC)cc1/C=N/N(C)c1ccccc1	?	-2%	-21%	-25%	2%	-62*
Cc1ccc(-c2cccc(C3CC=CC4C3C(=O)N(Cc3ccccc3)C4c3ccc4ccccc4c3)c2)cc1 (centres undefined)	-1%	1%	18µM*	13µM*	?	45
COc1ccccc1NC(=O)Nc1nnc(CC(=O)Nc2ccccc2C)s1	?	-2%	?	?	-2%	8
COc1ccc(N2CCN(C(=O)c3cc4c(=O)n(Cc5ccccc5)ccc4nc3C)CC2)cc1	6%	3%	?	?	22%	34
Oc1ccc(Br)cc1-c1ccn[nH]1	?	38%	-1%	-25%	?	-3
CN(CC(=O)Nc1cccc(S(=O)(=O)N2CCOCC2)c1)CC(=O)Nc1ccc(Cl)c(C(F)(F)F)c1	?	3%	15µM*	7.3µM*	22%	-26
CCSc1nc(O)cc(=O)[nH]1	7%	-7%	4%	5%	3%	14
CCCCn1nnnc1C1(C)CCC(=O)N1CCCN1CCOCC1 (centres undefined)	·	·	-4%	-1%	·	29
Cc1ccccc1OCCC(=O)Nc1ccc(S(=O)(=O)N2CCCC2)cc1	·	·	21µM*	15µM*	·	23
Cn1c(=O)c(=O)n(C)c2cc(S(=O)(=O)NCc3ccc(Cl)cc3)ccc21	-4%	-95%	16µM*	?	?	-2
CC(NC(=O)c1ccc2ccccc2n1)c1ccc(Br)cc1 (centres undefined)	-1%	?	?	?	23µM*	-11
CCCCNC(=O)CCC(=O)NNc1nc2ccccc2c2nc(-c3ccccc3)nn12	0%	1%	?	23µM*	8%	22
O=C(NCc1cccnc1)C1CCC(c2ccc(Cl)cc2)CC1 (centres undefined)	8%	-17%	?	16µM*	15%	-24
CN1CCN(c2ccc(C(F)(F)F)cc2NC(=O)Nc2ccccc2)CC1	2%	29%	?	?	0%	-84*
COc1cc(OC)c2c(-c3ccccc3)cc(=O)oc2c1C(CCN1CCCCC1)c1ccc(N(C)C)cc1 (centres undefined)	-8%	24%	10µM*	15µM*	9%	-18
N=c1nc(N)nc2n1NC(c1ccc(F)cc1)=CS2	-1%	-1%	18µM*	16µM*	?	?
CC(=O)N1CCc2c(sc3c2c(=O)n(Cc2ccccc2)c(=O)n3Cc2ccccc2Cl)C1	·	·	?	23µM*	·	·
